From PubChem
Compounds with a hit are over-represented: about 0.5% of the library has one in this group of screens.
phage Ecoli inh: E. coli growth loss with phage present | inhibition, % at 11.9 µM | 360,000 tested, 0.26% active | growth absorbance; in the data active = inhibition above about 11%
E coli growth-1: inhibitors of Escherichia coli growth | AID 1053175 | 330,000 tested, 0.21% active | OD600, 23 h; active compounds read low | OD600 absorbance (concentration not given with the values);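 active = OD600 absorbance below the run mean of sample wells minus 3.6 SD, in any replicate, cut at about 0.56 in these data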
AddAB inh: less growth of phage-infected E. coli with AddAB. E. coli expressing H. pylori AddAB, absorbance growth. 330,000 tested, 0.29% active. inhibition, % at 11.9 µM; in the data active = inhibition above about 12%;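 also: 0% = vehicle wells of infected cells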
Tat transport: E. coli Tat transport inhibition; E. coli MC4100 TorA-mCherry Tat export, fluorescence; inhibition, % at 10 µM; 340,000 tested, 0.036% active;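 active = mean replicate inhibition at least 50% and at least half of replicates individually reaching 50%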;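 also: exported cargo escapes ClpAP degradation while cytoplasmic cargo is degraded and loses fluorescence; 0% = median of neutral control wells and 100% = median of NaSCN control wells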
E coli growth-2: counter-screen for AddAB inhibitors: E. coli growth inhibition; inhibition, % at 11.9 µM; E. coli V3065 growth, OD600 absorbance, 18 h; 330,000 tested, 0.27% active;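 active = inhibition above the campaign's mean inhibition across all tested compounds plus 3 SD, cut at about 9.9% in these data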;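 also: uninfected addAB+ strain grown without phage in ampicillin broth; 0% = DMSO wells and 100% = ciprofloxacin 0.95 µg/ml wells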
AddAB conf: growth loss of T4-infected E. coli expressing H. pylori AddAB, confirmed. shares compounds with AddAB inh. E. coli V3065 expressing H. pylori AddAB, T4 phage, OD; T4 phage with gene 2 nonsense mutations. inhibition, % at 11.9 µM. 880 tested, 64% active;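 active = mean inhibition above a set limit taken from the earlier primary screen, cut at about 13% in these data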;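 also: higher means less bacterial growth since AddAB block lets phage replicate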
RecBCD counter: reduces growth of phage-infected RecBCD+ E. coli, AddAB inhibitor counter-screen. shares compounds with AddAB inh. inhibition, % at 11.9 µM. E. coli V66 + mutant T4 phage, OD growth. 880 tested, 73% active;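 active = mean inhibition above the mean of solvent-only control wells plus 3 SD, cut at about 4% in these data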;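 also: optical density read after an 18 h incubation at 37 °C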
bact viab count: counter-screen: bacterial growth inhibition; shares compounds with AddAB inh; bacterial viability, absorbance (AddAB counterscreen); inhibition, % at 11.9 µM; 880 tested, 35% active; in the data active = inhibition above about 25%
RecBCD conf: growth loss of phage-infected V66 E. coli, RecBCD confirmation screen. shares compounds with phage Ecoli inh. E. coli V66 + T4 2- phage, growth OD. inhibition, % at 11.9 µM. 890 tested, 45% active. AID 651982;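 active = mean inhibition over triplicates exceeding the hit threshold derived in the original primary screen, cut at about 11% in these data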
Ecoli viability: bacterial viability inhibition counter-screen for RecBCD; shares compounds with phage Ecoli inh; E. coli viability, absorbance (OD) growth; inhibition, % at 11.9 µM; 890 tested, 29% active; AID 651983; in the data active = inhibition above about 20%;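 also: E. coli strain V66 grown with compound alone and no phage infection; 0% = bacteria with DMSO vehicle only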
AddAB phage OD: growth loss of phage-infected AddAB E. coli, RecBCD counter-screen; shares compounds with phage Ecoli inh; E. coli expressing H. pylori AddAB + T4 phage, OD growth; gene 2 mutant T4, recBCD-deleted host; inhibition, % at 11.9 µM; 890 tested, 45% active; AID 651984;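 active = mean inhibition above the solvent-only control wells' mean plus 3 SD, cut at about 22% in these data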;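 also: higher means less bacterial growth from phage killing when AddAB is blocked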
An asterisk follows results filed as active; · = not tested or not shown.

SMILES	phage Ecoli inh	E coli growth-1	AddAB inh	Tat transport	E coli growth-2	AddAB conf	RecBCD counter	bact viab count	RecBCD conf	Ecoli viability	AddAB phage OD
CCn1cc(C(=O)O)c(=O)c2cc(F)c(N3CCN(C(=S)NC(=O)c4ccccc4)CC3)cc21	82*	0.077*	101*	21	101*	99*	100*	103*	100*	100*	100*
O=C(CNc1ccccc1)N/N=C/c1ccc([N+](=O)[O-])o1	12*	·	17*	3	16*	84*	12*	28*	10	9	59*
Cc1ccc(S(=O)(=O)N2CCOCC2)cc1NC(=O)CNCc1ccc(Cl)cc1Cl	12*	0.7	1	-4	-1	·	·	·	1	1	5
CCOC(=O)C1C2COc3cc(OC)ccc3C2N2C(=O)N(c3ccc(OC)cc3)C(=O)[C@]12C (some centres not stated)	·	0.64	·	·	·	·	·	·	·	·	·
CC1COc2c(N3CCN(C)CC3)c(F)cc3c(=O)c(C(=O)O)cn1c23 (configuration not stated)	98*	0.061*	99*	117*	98*	100*	100*	101*	101*	102*	102*
Cc1ccc(C=NNC(=O)Cn2nccc2C)o1	·	0.68	·	·	·	·	·	·	·	·	·
O=C(NC(=S)NNC(=O)c1cc2ccccc2cc1O)c1ccco1	20*	·	15*	-17	17*	15*	24*	18	14*	17	20
CCN(CC)c1ccc(C=NNC(=S)NCc2ccccc2)c(O)c1	·	0.68	·	·	·	·	·	·	·	·	·
O=C(NNC(=O)C1CCN(S(=O)(=O)c2ccc(Cl)cc2)CC1)c1ccccc1O	12*	·	12*	-2	7	7	7.3*	8	-2	1	4
CCCC1S/C(=N/N=Cc2cccs2)NC1=O (configuration not stated)	·	0.78	·	·	·	·	·	·	·	·	·
O=C(Nc1cccnc1)c1ccc([N+](=O)[O-])o1	20*	0.41*	97*	-37	96*	98*	20*	91*	13*	17	101*
CN(C)c1ccc(O)c2c1CC1CC3[C@@H](N(C)C)C(=O)C(C(N)=O)C(=O)[C@]3(O)C(=O)C1C2=O (some centres not stated)	101*	·	98*	145*	102*	100*	100*	102*	100*	101*	98*
CC(=O)NNC(=S)NC(=O)c1ccc(C)cc1	0	0.72	-4	3	-6	·	·	·	·	·	·
Cc1nc2ccccc2n1/N=C/c1ccc([N+](=O)[O-])o1	12*	·	100*	-7	98*	103*	25*	103*	10	13	100*
CCn1cc(C(=O)O)c(=O)c2cc(F)c(N3CCN(C(=S)NC(=O)c4ccccc4F)CC3)cc21	16*	0.073*	98*	1	99*	101*	99*	103*	101*	101*	101*
O=c1c2c3c(sc2ncn1N=Cc1ccc(Br)o1)CCCC3	·	0.69	·	·	·	·	·	·	·	·	·
CCCC[n+]1ccn(-c2nc3ccccc3nc2[N-]S(=O)(=O)c2ccccc2)c1	1	0.71	3	7	0	·	·	·	·	·	·
COc1ccc2[nH]c(C)c(CCN3C(=O)C4CC=CCC4C3=O)c2c1 (configuration not stated)	2	0.73	3	6	-1	·	·	·	·	·	·
O=C1NC(Cc2ccccc2)COC(=O)C(Cc2ccc(F)cc2)CCC=CCC1CC(=O)N(CCO)Cc1ccccc1 (configuration not stated)	·	0.72	·	·	·	·	·	·	·	·	·
CNC(=S)NN=Cc1cc(C)ccc1C	·	0.66	·	·	·	·	·	·	·	·	·
CCCCCCCCCOC(=O)C1N2C(=O)C(NC(=O)COc3ccccc3)C2SC1(C)C (configuration not stated)	·	0.68	·	·	·	·	·	·	·	·	·
CCCOc1ccc(C(=O)NC(=S)N2CCN(c3cc4c(cc3F)c(=O)c(C(=O)O)cn4CC)CC2)cc1	98*	0.084*	99*	62*	97*	103*	101*	105*	103*	103*	101*
CCCCCCC(=O)O	1	0.69	4	3	1	·	·	·	·	·	·
CN(C)CCOc1ccc(-c2c(-c3ccsc3)sc3ccccc23)cc1	2	·	-1	9	-2	·	·	·	·	·	·
O=c1[nH]c(=O)n([C@H]2C[C@H](O)[C@@H](CO)O2)cc1F	87*	·	100*	45	84*	81*	69*	77*	79*	79*	91*
SMILES	phage Ecoli inh	E coli growth-1	AddAB inh	Tat transport	E coli growth-2	AddAB conf	RecBCD counter	bact viab count	RecBCD conf	Ecoli viability	AddAB phage OD
O=C(NNS(=O)(=O)c1ccc(F)cc1)c1cc(Cl)ccc1O	15*	0.63	·	8	·	·	·	·	-3	-1	3
C[C@H]1c2cccc(O)c2C(=O)C2C(=O)C3(O)C(=O)C(C(N)=O)C(=O)[C@@H](N(C)C)[C@@H]3[C@@H](O)[C@@H]21 (some centres not stated)	98*	·	100*	148*	100*	100*	100*	101*	99*	100*	101*
Cc1ccc(NC(=O)c2ccc(NN=Cc3cccc(O)c3)c([N+](=O)[O-])c2)cc1	·	0.84	·	·	·	·	·	·	·	·	·
CNC(=O)Cn1ncc2c(C)n(Cc3ccc(C)cc3)c(C)c2c1=O	2	0.64	0	-1	0	·	·	·	·	·	·
NS(=O)(=O)c1ccc(N=Nc2c(O)ccc3ccccc23)cc1	2	0.69	2	-1	1	·	·	·	·	·	·
CCC(=O)NC(C)c1cc(Cl)c2cccnc2c1O (configuration not stated)	7	0.69	-4	0	-4	·	·	·	·	·	·
CCCC(=O)NC(c1ccco1)c1cc(Cl)c2cccnc2c1O (configuration not stated)	21*	0.73	16*	-2	14*	22*	21*	17	11*	15	24*
CCn1nc(C(=O)O)c(=O)c2cc3c(cc21)OCO3	53*	0.058*	96*	28	98*	99*	98*	101*	90*	99*	99*
Fc1ccc(Nc2nnc(C(F)(F)F)s2)cc1Cl	14*	0.44*	14*	-17	16*	17*	19*	13	7	9	20
NC(=O)c1oc2ccccc2c1NC(=O)c1ccc([N+](=O)[O-])o1	23*	0.49*	99*	-3	99*	101*	26*	101*	18*	22*	100*
CC(C)CC(CO)N1CCN(Cc2ccc(Br)cc2)CCC1=O (configuration not stated)	·	0.66	·	·	·	·	·	·	·	·	·
